Data as given in PubChem BioAssay (NCATS).
Records with an inconclusive call do not appear. Calls of active or inactive are those of the source. Calls come from the whole dose curve; as a rule, active = well fitted inhibition curve with a large enough effect; inconclusive = small, poorly fitted or top-dose-only effect; inactive = flat fitted curve, though single readings scatter.

tested on: CRL-7250; experiment: Cytotoxic Profiling of Annotated Libraries Using Quantitative High-Throughput Screening (AID 1296008); conditions: Five cell lines viability, CellTiter-Glo ATP luminescence, 48-72 h; max response: stronger effect = lower value; note: nearly all actives have a fitted effect of over 60% in size
Summary of the method: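 Cells exposed to compounds for 48 or 72 hr at 37 degrees Celsius. Viability read as ATP-coupled luminescence with CellTiter-Glo after 10 min at room temperature.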
% is set by controls: 0 for no effect and ±100 for the full control effect; potency is the fitted concentration of half-maximal effect.

Row | SMILES | max response | outcome | Potency
1 | OC[C@H]1O[C@@H](OC(CCCCc2ccc(O)cc2)CCc2ccc(O)cc2)[C@H](O)[C@@H](O)[C@@H]1O (stereo not given in full) | -35.2% (inactive) | – | –
2 | CC(=O)C1=CCC2C3CCC4CC(O[C@@H]5O[C@H](CO)[C@@H](O[C@@H]6O[C@@H](C)[C@H](O)[C@@H](O)[C@H]6O)[C@H](O)[C@H]5O[C@@H]5O[C@H](CO)[C@@H](O)[C@H](O)[C@H]5O)CCC4(C)C3CCC12C (stereo not given in full) | -10.3% (inactive) | – | –
3 | C=C(C(=O)O)[C@@H]1CC[C@@]2(C)CC[C@H](O)[C@@]2(C(C)=O)C1 | – | inactive | –
4 | CC1(C)CCC2(C(=O)OC3OC(CO)C(O)C(O)C3O)CCC3(C)C(=CCC4C5(C)CCC(O)C(C)(C(=O)O)C5CCC43C)C2C1O (stereo not given) | 3.57% (inactive) | – | –
5 | C[C@@H]1CC[C@]2(C(=O)O)CC[C@]3(C)C(=CCC4[C@@]5(C)C[C@@H](O)[C@H](O)[C@@](C)(CO)C5CC[C@]43C)C2[C@]1(C)O (stereo not given in full) | -3.26% (inactive) | – | –
6 | N[C@H]1Cc2ccccc2N(O)C1=O | -6.2% (inactive) | – | –
7 | CC1(C)[C@@H](O)CC[C@]2(C)[C@H]3CC=C4[C@@H]5C[C@](C)(C(=O)O)CC[C@]5(C)CC[C@@]4(C)[C@]3(C)CC[C@@H]12 | -5.83% (inactive) | – | –
8 | COc1ccc([C@@H]2OC[C@H]3[C@@H]2CO[C@@H]3c2ccc(OC3OC(CO)C(O)C(O)C3O)c(OC)c2)cc1OC (stereo not given in full) | -6.62% (inactive) | – | –
9 | O=C(c1ccc2nccnc2c1)N1CCCCC1 | -4.12% (inactive) | – | –
10 | CC1OC(OC2C(CO)OC(OCC3OC(OC(=O)C45CCC(C)(C)CC4C4=CCC6C7(C)CCC(OC8OC(CO)C(O)C(OC9OC(CO)C(O)C(O)C9O)C8O)C(C)(C)C7CCC6(C)C4(C)CC5)C(O)C(O)C3O)C(O)C2O)C(O)C(O)C1OC1OC(CO)C(O)C(O)C1O (stereo not given) | -0.747% (inactive) | – | –
11 | CC(CO)C1CCC2(C)CC3C(CO)CC(O)C3C(C)(O)C/C=C/12 (stereo not given) | -6.97% (inactive) | – | –
12 | C#CCN(Cc1cc2c(=O)n(C)c(CN3CCN(C)CC3)nc2cc1Cl)c1ccc(C(=O)NCc2cccnc2)cc1 | – | – | 0.0082 µM (active)
13 | C=C[C@]1(C)C[C@H](O)[C@@H]2[C@H](OC(=O)[C@@H]2C)C1/C(C)=C/O[C@@H]1O[C@H](CO)[C@@H](O)[C@H](O)[C@H]1O (stereo not given in full) | -0.594% (inactive) | – | –
14 | OC[C@H]1O[C@@H](OC[C@H]2O[C@@H](OC/C=C/c3ccccc3)[C@H](O)[C@@H](O)[C@@H]2O)[C@@H](O)[C@@H]1O | 0.699% (inactive) | – | –
15 | CN1CCN(C(=O)c2ccc3cc(CCNc4ncnc5ccc(C#N)cc45)ccc3c2)CC1 | – | – | 4.61 µM (active)
16 | CC(=O)O[C@@H]1[C@@H](OC(=O)/C=C/c2ccccc2)[C@@H](OC(C)=O)[C@H](O[C@H]2[C@@H]3C=CO[C@@H](O[C@@H]4O[C@H](CO)[C@@H](O)[C@H](O)[C@H]4O)[C@@H]3[C@@]3(CO)O[C@@H]23)O[C@H]1C | – | inactive | –
17 | Nc1ncnc2c1nc(N)n2[C@@H]1O[C@H](CO)[C@@H](O)[C@H]1O | – | – | 2.59 µM (active)
18 | CCNC(=O)C1OC(n2cnc3c(N)nc(NCCc4ccc(CCC(=O)O)cc4)nc32)C(O)C1O (stereo not given) | -14.2% (inactive) | – | –
19 | COc1c2c(c(C)c3c1C(=O)OC3)O[C@@]1(C)CCC3(C(C)(C)O)OC(=O)CC[C@]3(C)[C@H]1C2 (stereo not given in full) | -2.51% (inactive) | – | –
20 | COc1cc2c(cc1OC)[C@@H]1[C@H](O)[C@@H](OC)C=C3CCN(C2)[C@H]31 | – | – | 12.8 µM (active)
